Shown are actives, neighbours in structure and some others; about 2.4% of the full set was active somewhere.
D2 ag-1 – D2 dopamine receptor (human) agonism; activation, % at 2 µM; P14416; 0.53% of 340,000 active; HEK293 T-REx D2 cells, calcium flux agonist mode;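 active means activation over 3 SD above normal in the single-dose calcium agonist read, cut at about 30% in these data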; further: 0% is about no effect
Target sequence (P14416 whole entry, looked up): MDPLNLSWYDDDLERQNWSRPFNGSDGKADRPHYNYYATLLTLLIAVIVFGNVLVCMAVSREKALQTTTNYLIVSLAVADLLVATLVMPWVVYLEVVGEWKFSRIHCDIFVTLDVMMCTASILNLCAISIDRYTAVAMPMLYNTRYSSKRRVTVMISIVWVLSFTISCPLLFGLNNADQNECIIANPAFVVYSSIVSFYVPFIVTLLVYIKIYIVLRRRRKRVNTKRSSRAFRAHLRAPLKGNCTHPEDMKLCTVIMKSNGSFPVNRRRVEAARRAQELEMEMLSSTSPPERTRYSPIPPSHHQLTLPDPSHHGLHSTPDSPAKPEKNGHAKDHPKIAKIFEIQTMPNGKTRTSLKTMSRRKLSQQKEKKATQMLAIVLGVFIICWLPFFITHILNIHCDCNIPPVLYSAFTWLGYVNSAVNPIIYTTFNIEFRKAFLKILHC
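Tetracycline-induced HEK293 Trex cells with D2 receptor force-coupled to calcium signaling, plated overnight at 30 C and loaded with no-wash calcium dye. Calcium flux read kinetically for 180 s after compound addition; responses flag agonists.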
D2 PAM-1 – D2 dopamine receptor (human) potentiation. P14416. AID 485347. HEK293 T-REx D2, calcium flux, EC20 dopamine potentiation. potentiation, % at 10 µM. 0.34% of 340,000 active;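 active means potentiation over 3 SD above the plate norm, cut at about 30% in these data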; further: 0% is about no effect
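Calcium flux readout, no-wash dye, 1 read/s. Inducible HEK293 Trex D2 line, overnight 30 C. Compound alone 180 s (agonist flags), then EC20 dopamine, another 180 s to score potentiation.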
D2 ag-2 – activates the human D2 dopamine receptor. DiscoveRx PathHunter D2 beta-arrestin, luminescence, 90 min; 100% = 57 uM dopamine signal. 0.084% of 360,000 active. activation, % (test concentration not listed). P14416; in the data active means activation above about 40%; inconclusive means between about 15% and that limit
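Agonist mode: compounds alone added to overnight-plated D2 PathHunter cells for 90 min at 37 C, with 57 uM final dopamine (EC100) defining full response. Beta-arrestin recruitment detected by chemiluminescent reagent, read after 1 h at ambient temperature.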
D2 antag – antagonists of human D2 dopamine receptor; 2% of 340,000 active; inhibition, % at 10 µM; P14416; HEK293 TREx D2 cells, calcium flux, dopamine EC80; in the data active means inhibition above about 30%; inactive means below that, where a call was filed; further: 0% is about no effect
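Inhibition of EC80 dopamine-driven calcium flux, recorded kinetically, defines activity here; cells are a tetracycline-induced HEK293 T-REx line expressing force-coupled D2.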
D2 PAM-2 – positive allosteric modulators of human D2 dopamine receptor | 0.23% of 360,000 active | potentiation, % (concentration not given with the values) | P14416 | DiscoveRx D2 beta-arrestin cells, luminescence, 90 min; 100% = 57 uM dopamine signal; in the data active means potentiation above about 50%; inconclusive means mostly about 30% to 49%
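D2 cells co-treated with compound plus 50 nM dopamine (EC20) for 90 min at 37 deg C to detect potentiation. Beta-arrestin recruitment was read as enzyme-fragment luminescence after 1 h at ambient temperature. Full response was set by 57 uM dopamine.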
An asterisk follows results filed as active; ? = inconclusive; . = not tested or not shown.

SMILES | D2 ag-1 | D2 PAM-1 | D2 ag-2 | D2 antag | D2 PAM-2
COc1cc2oc3cc(C#Cc4ccc(N)cc4)ccc3c(=O)c2cc1OC | . | . | -1.0 | . | -2.8
O=C(C[n+]1ccccc1)N/N=C/c1cc(Br)ccc1O | 1.6 | -8.3 | -6.0 | 36.4* | -19.2
Cc1cc(C(N)=O)c2cc(Br)ccc2n1 | 0.1 | 38.6* | -2.3 | -0.8 | -0.7
CCCCOC(=O)c1ccc(NC(=O)/C(C#N)=C/c2ccc(C)o2)cc1 | 1.9 | 2.4 | . | . | .
CC1CCN(c2ccc(-c3cccc(NS(=O)(=O)c4ccc(F)cc4F)c3)nn2)CC1 | -1.6 | -1.4 | . | . | .
COC(=O)c1ccccc1NC(=O)CCCn1c(=O)c2cccn2c2cccnc21 | -1.3 | -5.5 | . | . | .
CCS(=O)(=O)Nc1ccc2[nH]c(=O)[nH]c2c1 | 3.3 | -7.2 | -5.0 | 32.8* | 1.0
Cc1cccc(NC(=S)NC2CC3CCC(C2)N3Cc2ccco2)c1C (stereo not drawn) | 0.6 | -19.4 | -1.0 | 36.1* | -22.3
O=C1OC2(c3ccccc31)c1cc(I)c(O)c(I)c1Oc1c2cc(I)c(O)c1I | 104.9* | -16.9 | . | 53.3* | .
CCc1nnc(NC(=O)COc2ccc3c(c2)OCO3)s1 | 0.2 | 30.4* | 2.8 | 12.3 | -1.5
Cc1ccccc1N=Cc1cc2c(cc1O)OC(N)=C(C#N)C2c1ccccc1 (stereo not drawn) | 0.4 | -0.7 | 1.4 | 33.1* | -15.2
COc1ccc(NC(=O)CCc2c(C)nn(-c3ccc(N4CCOCC4)nn3)c2C)cc1Cl | 1.0 | 7.7 | . | . | .
CC[C@@H](C(=O)[C@@H](C)[C@@H](O)[C@H](C)[C@@H]1O[C@@H]([C@@H](CC)C(=O)O)CC[C@@H]1C)[C@H]1O[C@]2(C=C[C@@H](O)[C@]3(CC[C@@](C)([C@H]4CC[C@](O)(CC)[C@H](C)O4)O3)O2)[C@H](C)C[C@@H]1C | . | . | 12.5 | . | 64.4*
O=C(NCCC(=O)N(Cc1ccco1)Cc1cccs1)c1ccc(Br)cc1 | -2.8 | -18.0 | -3.1 | 41.3* | -4.6
Cc1ccc(CN2CC34C=CC(O3)C(C(=O)NCc3ccc5c(c3)OCO5)C4C2=O)cc1 (stereo not drawn) | . | . | -1.9 | . | -0.4
Nc1c2c(nc3ccc(Br)cc13)N(C1CCCCC1)CC2 | -0.1 | -20.6 | . | 74.2* | .
COc1ccc(CC(=O)NCCc2cnc[nH]2)cc1 | 0.3 | 6.8 | -4.7 | 4.0 | -11.2
Cc1ccc(S(=O)(=O)c2nnn3c2nc(NC(C)c2ccccc2)c2sccc23)cc1 (stereo not drawn) | 0.9 | -6.1 | . | . | .
CCSc1ncc(Cl)c(C(=O)Nc2nc3ccc(S(C)(=O)=O)cc3s2)n1 | -1.3 | . | . | . | .
COC(=O)COc1ccc2c(-c3cccc([N+](=O)[O-])c3)cc(=O)oc2c1 | 0.9 | -7.0 | 1.1 | 49.5* | 19.0
COc1cc(Br)c(CCNC(=O)c2ccco2)cc1OC | 0.2 | -3.9 | -2.3 | 36.5* | -6.0
Cc1ccc(NC(=O)c2cc(S(=O)(=O)N3CCC4(CC3)OCCO4)ccc2F)cc1Cl | 0.3 | 3.4 | . | . | .
COc1cc(/C=N/N2C(=O)CSC2=S)cc(Br)c1O | 10.6 | -4.4 | -1.4 | 43.6* | -0.2
Nc1ncnc2c1ncn2[C@@H]1O[C@H](CNC(=O)[C@@H]2CCCN2S(=O)(=O)c2ccc(F)cc2)[C@@H](O)[C@H]1O | . | . | -0.1 | . | 3.0
O=C1CC(N2CCOCC2)C(=O)N1c1ccccc1Cl (stereo not drawn) | 0.3 | 56.8* | -4.7 | -11.2 | -1.8
SMILES | D2 ag-1 | D2 PAM-1 | D2 ag-2 | D2 antag | D2 PAM-2
CC(=O)N1CCc2cc(Br)cc(S(=O)(=O)N3CCC(C(=O)Nc4ccc(C(C)C)cc4)CC3)c21 | -2.3 | 15.9 | . | . | .
COc1ccc(NC(=O)c2oc3ccccc3c2NC(=O)C2CCCCC2)c(OC)c1 | 1.1 | 1.4 | . | . | .
Cc1ccc(C(=O)Nc2cccc3[nH]c(C(F)(F)F)nc23)cc1 | 0.6 | 2.0 | 3.4 | 33.6* | -8.6
Cc1[nH]nc2c1C(c1ccc(F)cc1)C1=C(CC(C)(C)CC1=O)N2 (stereo not drawn) | 22.8 | 30.4* | -1.6 | 18.7 | -13.2
O=C(Cn1ncc2c3ccccc3n(Cc3ccccc3)c2c1=O)NCCCN1CCCCC1 | -0.4 | -1.8 | . | . | .
CCc1cc2ccc(OC)cc2nc1SCC(=O)Nc1cc(C)on1 | -0.3 | 2.9 | -0.9 | -12.0 | -13.7
CN(CC(=O)Nc1cccc(S(=O)(=O)N(C)C)c1)Cc1ccccc1 | -0.7 | -28.3 | -1.4 | 32.9* | -7.7
CCCCCC1=CCC/C1=N\NC(=O)c1ccc2c(c1)OCO2 | 0.6 | -3.1 | 1.3 | 31.2* | -9.3
Cc1cc(=O)[nH]c(NN=C2CCC(C(C)(C)C)CC2)n1 (stereo not drawn) | 0.7 | 32.3* | -2.1 | 2.0 | -9.0
COc1ccc(CCNC(=O)CSc2nc3[nH]c(=O)cc(O)c3s2)cc1 | -0.1 | -9.7 | -1.2 | 43.9* | -7.3
CCCOc1ccc(NC(=O)CC2C(=O)N(c3ccc(OC)cc3)C(=O)N2CCc2ccncc2)cc1 (stereo not drawn) | . | 6.2 | . | . | .
CCOC(=O)c1sc(NC(=S)NC(=O)c2ccco2)nc1C | -1.0 | 23.3 | -6.3 | -10.8 | 4.6
Cc1ccccc1C(C(=O)NC1CCCC1)N(C(=O)CNC(=O)c1ccco1)c1cccnc1 (stereo not drawn) | 0.7 | 1.0 | . | 50.8* | .
O=C(COC(=O)c1ccc(F)cc1F)NCCNC(=O)COC(=O)c1ccc(F)cc1F | 0.4 | -0.5 | -2.2 | -0.4 | -9.3
NC(=O)c1nn(CC(=O)Nc2cccc(S(=O)(=O)N3CCCCCC3)c2)c(=O)c2ccccc12 | 0.5 | 20.7 | 8.9 | -8.9 | -4.3
N#CC[C@H](Cc1ccccc1)N1CCN(Cc2ccccc2)CCC1=O | 0.6 | -0.1 | -0.3 | 11.1 | -4.0
CC(C)(C)c1ccc(-c2cn(-c3ccc(Br)cc3)c3[n+]2CCCS3)cc1 | 0.9 | -13.1 | -1.1 | 41.8* | -9.8
O=C(Cn1nc2c(cc1=O)CCCC2)NCc1ccccc1 | 0.6 | 11.0 | . | . | .
CCOc1ccc(C(=O)c2oc3ccccc3c2NC(=O)c2cc(=O)c3ccc(C)cc3o2)cc1 | -1.0 | 7.9 | . | . | .
CC(C)(C)C(=O)NC(=S)NNC(=O)C(c1ccccc1)c1ccccc1 | 99.0* | -10.9 | -15.8 | 75.3* | -21.0
Cc1ccc2oc(-c3cc(NC(=O)c4ncn[nH]4)ccc3O)nc2c1 | 0.7 | 31.0* | -0.7 | 13.0 | 3.5
COc1ccccc1N1CCN(C(=O)c2cnc(N3CCCCC3)c3ccccc23)CC1 | -0.1 | 8.7 | . | . | .
COc1ccc(Nc2ncc3c(n2)CC(c2ccc(OC)cc2)CC3=O)cc1 (stereo not drawn) | 2.8 | . | -0.7 | -22.1 | -2.6
COc1ccc(NC(=O)CN(C)CC(=O)Nc2sc3c(c2C#N)CCC3)cc1 | -0.4 | 4.4 | 7.2 | 32.2* | -0.1
COc1cc(/C=c2\s/c(=C(/C#N)C(=O)N3CCCC3)n(-c3ccccc3)c2=O)ccc1O | 38.7* | -1.1 | -2.5 | 8.1 | -6.1

Screening results (PubChem)
